DT40 TDP1 no CPT: qHTS for Inhibitors of human tyrosyl-DNA phosphodiesterase 1 (TDP1): qHTS in cells in absence of CPT; DT40 Tdp1-/- hTDP1 cells, no CPT, ATP luminescence, 48 h; Potency, µM (titrated, usually from 46.2 µM), hits mostly inhibitors; 15% of 420,000 active; also: nearly all actives have a fitted effect of over 55% in size
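Chicken DT40 Tdp1-/- cells stably complemented with human TDP1 were seeded at 400 cells/well with DMSO in place of 20 nM camptothecin. After compound pinning, cells grew at least 48 hr at 37 °C; viability read by CellTiter-Glo luminescence.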
HepG2 tox: counter-screen for TGF-b inhibitors: cytotoxicity in HepG2 cells. HepG2 CAGA-GFP viability, ATP luminescence, 18 h. Potency, µM (doses to about 46.1 µM), usual class: cytotoxic. 0.76% of 410,000 active. AID 588856
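CellTiter-Glo luminescence gave cytotoxicity after 18 hours at 37 degrees C. The cells were HepG2 CAGA-GFP in 1% FBS DMEM, stimulated with 500 pg/mL TGF-beta after compound addition. %Activity was normalised to no-cell wells (complete cell-killing) and DMSO (no toxicity), and curves were fitted and classified.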
TDP1 block: TDP1 (human) enzyme inhibition | AID 485290 | 0.28% of 350,000 active | recombinant TDP1, AlphaScreen DNA substrate cleavage | Potency, µM (series often up to 130 µM), actives largely listed as inhibitors | Q9NUW8; also: nearly all actives have a fitted effect of over 40% in size
Target sequence (Q9NUW8 whole entry, looked up): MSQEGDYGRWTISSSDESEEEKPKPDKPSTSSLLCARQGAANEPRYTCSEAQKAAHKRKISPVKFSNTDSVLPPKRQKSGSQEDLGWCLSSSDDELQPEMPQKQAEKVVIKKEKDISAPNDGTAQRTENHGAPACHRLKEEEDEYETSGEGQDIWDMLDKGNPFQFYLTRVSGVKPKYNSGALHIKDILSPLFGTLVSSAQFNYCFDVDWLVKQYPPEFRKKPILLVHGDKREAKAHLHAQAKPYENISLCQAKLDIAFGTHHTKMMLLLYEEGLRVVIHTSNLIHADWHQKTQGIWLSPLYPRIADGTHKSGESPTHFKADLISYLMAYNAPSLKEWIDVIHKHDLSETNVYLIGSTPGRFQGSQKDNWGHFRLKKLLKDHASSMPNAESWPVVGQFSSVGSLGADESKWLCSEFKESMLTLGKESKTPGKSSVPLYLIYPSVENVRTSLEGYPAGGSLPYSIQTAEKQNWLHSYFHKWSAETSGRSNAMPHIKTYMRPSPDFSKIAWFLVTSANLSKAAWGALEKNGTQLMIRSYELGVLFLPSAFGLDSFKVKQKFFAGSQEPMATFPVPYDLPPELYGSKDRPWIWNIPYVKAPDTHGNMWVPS
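Signal: AlphaScreen proximity between streptavidin donor and anti-FITC acceptor beads on intact substrate. Reaction: Tdp1 1 nM, substrate 15 nM final, 5 min RT after 15 min compound preincubation.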
TGFb SMAD3 inh: TGF-b pathway inhibition. AID 588855. 1.2% of 410,000 active. HepG2 CAGA-GFP TGF-b/SMAD3 reporter, GFP fluorescence, 18 h; TGF-beta stimulated, 500 pg/mL final. Potency, µM (doses to about 46.1 µM), most hits filed as inhibitors; also: nearly all actives have a fitted effect of over 65% in size
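HEPG2 CAGA-GFP reporter cells (1000/well, DMEM with 1% FBS) received compounds, then recombinant TGF-beta at 500 pg/mL final for 18 hours at 37 degrees C. Per-cell GFP summed per well was normalised to unstimulated and stimulated DMSO controls before curve fitting.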
DT40 TDP1 CPT: DT40-hTDP1 cell growth loss with CPT; 12% of 420,000 active; chicken DT40 Tdp1-/-;hTDP1 cells + 20 nM CPT, ATP luminescence, 48 h; Potency, µM (top dose mostly 46.2 µM), most hits filed as inhibitors; also: nearly all actives have a fitted effect of over 55% in size
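Chicken DT40 Tdp1-/- cells stably complemented with human TDP1 were seeded at 400 cells/well in medium containing 20 nM camptothecin, exposed to pin-transferred compounds, and grown at 37 °C for at least 48 hr. Viability was read as ATP luminescence.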
IL-1B inflam inh: blocks inflammasome-driven IL-1 beta release; activity change, % at 57.5 µM; 4.7% of 360,000 active; THP-1 LPS/ATP IL-1B secretion, AlphaLISA, 16 h; stronger effect = lower value; in the data active = activity change below about -50%; inconclusive = mostly about -30% to -49%
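Secreted IL-1B measured by AlphaLISA bead assay after 16 h compound exposure of THP-1 cells; compounds (final up to 57.5 uM) added 1 h before LPS (250 ng/mL) and ATP (1.25 mM) stimulation; lower signal means less secretion.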
Hits are given with their value; i = inactive; ? = inconclusive; nt = not tested or not shown. Rows were chosen to be rich in hits. Some 18% of all compounds tested hit in one or more screens of this group. Unless noted, calls follow the shape of the dose curve; as a rule, active = well fitted curve in the direction sought with a large enough effect; inconclusive = small, poorly fitted or top-dose-only effect, or another doubt; inactive = no such curve, though single readings can be large; an effect the other way counts as inactive or inconclusive.

SMILES	DT40 TDP1 no CPT	HepG2 tox	TDP1 block	TGFb SMAD3 inh	DT40 TDP1 CPT	IL-1B inflam inh
C=CCSc1nnnn1-c1ccc(OC)cc1	i	i	i	i	i	i
COc1ccc2c3c(cccc13)C(=O)N(O)C2=O	2.1µM	i	i	?	2.3µM	i
COc1ccc(CC(=O)NCc2cccc(CNC(=O)Cc3ccc(OC)c(OC)c3)c2)cc1OC	i	i	i	i	i	i
CN1CCN(C(N)=NC(=O)c2ccccc2)CC1	i	i	i	i	i	i
CCOC(=O)c1cnc2c(c(C)nn2C)c1Oc1ccc(Cl)cc1	?	i	i	i	16µM	i
O=C(NC1CCCc2ccccc21)c1cnn2c1NC(=C1CC1)C=C2C(F)F (stereo not given)	20µM	nt	nt	nt	11.2µM	nt
COc1ccc([C@H]2C[C@@H](n3cc(-c4ccc(F)cc4)nn3)[C@H](O)CN2CC2CCCCC2)cc1	?	i	nt	i	?	i
CN(C)CCNc1ncnc2c1ncn2[C@H]1CN(Cc2cccs2)C[C@@H](CO)O1	i	i	nt	i	?	i
C[C@H](CO)N1C[C@H](C)[C@@H](CN(C)S(=O)(=O)c2ccccc2F)Oc2ncc(C#Cc3cccnc3)cc2C1=O	14.6µM	i	nt	i	?	i
COc1ccc(S(=O)(=O)N2CCCCCC2)cc1NC(=O)c1ccccc1F	i	i	i	i	16.4µM	i
Cc1ccc(-c2noc(-c3ccccc3NC(=O)C3CC(=O)N(c4ccccc4C)C3)n2)cc1 (stereo not given)	23.1µM	i	i	i	18.4µM	nt
CCOC(=O)C1=C(C)NC(C)=C(C(=O)OCC)C1C(=O)OCC(=O)Nc1ccc(NC(C)=O)cc1	?	i	nt	i	i	i
CC(C)c1nnc(N2C(=O)c3oc4ccccc4c(=O)c3C2c2cccc(O)c2)s1 (stereo not given)	i	i	i	?	i	nt
CCCCC1=NN(C(=O)c2ccco2)C(O)(C(F)(F)F)C1 (stereo not given)	0.52µM	i	i	i	0.52µM	i
CCOc1ccc(N(CC(=O)NC2CCCCC2C)S(=O)(=O)c2c(C)noc2C)cc1 (stereo not given)	i	i	i	i	?	i
COc1cc(NC(=O)c2cccs2)c(C(=O)OCC(=O)NCc2ccco2)cc1OC	?	i	nt	i	i	i
COc1ccccc1CNc1nc(NCc2ccc(C)cc2C)c2sccc2n1	9.2µM	i	nt	?	4.6µM	-80
COc1ccc2[nH]cc(CCNc3ccnc(-c4cccnc4)n3)c2c1	?	nt	nt	nt	21µM	nt
CC(C)NC(=O)C(=O)Nc1cc2c3c(c1)C(C)C(=O)N3CCC2 (stereo not given)	i	i	i	i	i	i
CC(C)NC(=O)C1C(c2ccccc2)=Nc2ccccc2N1C(=O)c1ccc(C(F)(F)F)cc1 (stereo not given)	?	nt	nt	nt	?	i
Cc1nc(N2CCOCC2)c2c(C(=O)NCCc3ccccc3)c(C)oc2n1	i	i	i	i	i	nt
CC(NC(=O)c1cccs1)c1ccc(Cl)cc1 (stereo not given)	i	i	nt	i	i	i
CSc1ccc(CN2CCC2(C)C(=O)NCc2cccs2)cc1 (stereo not given)	?	i	nt	i	?	i
O=C1c2cccc3c([N+](=O)[O-])ccc(c23)C(=O)N1c1nccs1	3.3µM	i	i	i	3.3µM	-107
Cn1nc(-c2ccc(OCC(=O)Nc3ccc(Cl)cc3)cc2)c2ccccc2c1=O	21µM	i	nt	?	?	nt
COc1ccc(Nc2nnc(SCC(=O)NC(=O)Nc3ccc4c(c3)OCCO4)s2)cc1	16µM	i	i	?	?	i
COc1ccc(-c2cn3c(n2)sc2cc(C(=O)NCCCc4ccccc4)ccc23)cc1	i	i	i	i	i	nt
C(=C\c1nc2ccccc2s1)/c1ccc2c(c1)OCO2	11µM	i	nt	i	?	nt
COC(=O)Cn1c(=NC(=O)c2nc3ccccc3s2)sc2cc(S(N)(=O)=O)ccc21	?	i	i	i	?	i

Source: PubChem BioAssay (National Center for Advancing Translational Sciences (NCATS))
